Binding signal data for 20 sequences are collected here from article PMC11006913.

Residue numbers refer to the chain shown, from its start.

What all share (test): PBM; 200 nM protein, PBS
Details in all cases: dsDNA, one strand shown

Experiment [1] deals with ALX1 (Homo sapiens, UniProt Q15699 118-204, L144V).
For experiment [2], the target named is ALX1 (Homo sapiens, UniProt Q15699 118-204, L144R).
For experiment [3], the target named is ALX1 (Homo sapiens, UniProt Q15699 118-204).
Experiment [4] deals with ALX3 (Homo sapiens, UniProt O95076 139-225, N203Q).
Sequence of ALX3 (Homo sapiens, UniProt O95076 139-225, N203Q) (O95076 139-225 N203Q): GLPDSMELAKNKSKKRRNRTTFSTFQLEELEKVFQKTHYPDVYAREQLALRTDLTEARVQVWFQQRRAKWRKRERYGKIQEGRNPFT
Experiment [5] deals with ALX3 (Homo sapiens, UniProt O95076 139-225).
Sequence of ALX3 (Homo sapiens, UniProt O95076 139-225) (O95076 139-225): as the sequence (O95076 139-225 N203Q) above, with Q65N counted along it
Experiment [6] addresses ALX3 (Homo sapiens, UniProt O95076 139-225, L168Q).
Experiment [7] addresses ALX3 (Homo sapiens, UniProt O95076 139-225, L168V).
Experiment [8] concerns the target ALX3 (Homo sapiens, UniProt O95076 139-225, N203S).
Experiment [9] addresses PROP1 (Homo sapiens, UniProt O75360 56-141).
The target in experiment [10] is HOXD13 (Homo sapiens, UniProt P35453 263-343, T313R).
Sequence of HOXD13 (Homo sapiens, UniProt P35453 263-343, T313R) (P35453 263-343 T313R): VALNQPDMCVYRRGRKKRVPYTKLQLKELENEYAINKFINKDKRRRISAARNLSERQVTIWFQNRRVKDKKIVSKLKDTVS
Experiment [11] has as its target HOXD13 (Homo sapiens, UniProt P35453 263-343).
Experiment [12] has as its target HOXD13 (Homo sapiens, UniProt P35453 263-343, T313A).
Experiment [13] deals with VAX1 (Homo sapiens, UniProt Q5SQQ9 86-172).
Sequence of VAX1 (Homo sapiens, UniProt Q5SQQ9 86-172) (Q5SQQ9 86-172): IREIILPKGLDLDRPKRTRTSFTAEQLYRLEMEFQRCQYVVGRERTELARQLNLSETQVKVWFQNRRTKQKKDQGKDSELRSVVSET
Experiment [14] deals with VAX1 (Homo sapiens, UniProt Q5SQQ9 86-172, T142I).
Sequence of VAX1 (Homo sapiens, UniProt Q5SQQ9 86-172, T142I) (Q5SQQ9 86-172 T142I): as the sequence (Q5SQQ9 86-172) above, with T57I counted along it
Experiment [15] deals with VAX1 (Homo sapiens, UniProt Q5SQQ9 86-172, K157R).
Sequence of VAX1 (Homo sapiens, UniProt Q5SQQ9 86-172, K157R) (Q5SQQ9 86-172 K157R): as the sequence (Q5SQQ9 86-172) above, with K72R counted along it
The target in experiment [16] is T1, PAX4 (Homo sapiens, UniProt O43316 9-242, F177V).
T1 sequence: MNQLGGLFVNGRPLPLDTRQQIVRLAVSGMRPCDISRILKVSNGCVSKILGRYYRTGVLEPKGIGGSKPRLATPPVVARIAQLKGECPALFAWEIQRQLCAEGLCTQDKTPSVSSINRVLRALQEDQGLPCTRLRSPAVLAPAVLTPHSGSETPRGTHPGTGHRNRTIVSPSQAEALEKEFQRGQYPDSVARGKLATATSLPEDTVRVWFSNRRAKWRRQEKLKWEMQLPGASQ

Experiment [17] has as its target T2, PAX4 (Homo sapiens, UniProt O43316 9-242, R227W).
T2 sequence: T1 sequence with V169F, R219W

For experiment [18], the target named is PROP1 (Homo sapiens, UniProt O75360 56-141, R99H).
Sequence of PROP1 (Homo sapiens, UniProt O75360 56-141, R99H) (O75360 56-141 R99H): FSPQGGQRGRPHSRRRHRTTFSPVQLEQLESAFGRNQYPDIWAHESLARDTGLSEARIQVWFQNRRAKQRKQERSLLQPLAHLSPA
The target in experiment [19] is PROP1 (Homo sapiens, UniProt O75360 56-141, F88S).
Sequence of PROP1 (Homo sapiens, UniProt O75360 56-141, F88S) (O75360 56-141 F88S): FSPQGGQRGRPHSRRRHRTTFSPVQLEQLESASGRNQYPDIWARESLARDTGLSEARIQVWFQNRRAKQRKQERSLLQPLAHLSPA
Experiment [20] has as its target T3, NKX2-6 (Homo sapiens, UniProt A6NCS4 118-204).
T3 sequence: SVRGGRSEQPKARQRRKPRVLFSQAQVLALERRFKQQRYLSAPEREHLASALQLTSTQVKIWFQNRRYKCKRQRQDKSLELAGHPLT

The target of experiment [21] is T4, NKX2-6 (Homo sapiens, UniProt A6NCS4 118-204, F151L).
T4 sequence: T3 sequence with F34L

Sequence of ALX3 (Homo sapiens, UniProt O95076 139-225, N203S) (O95076 139-225 N203S): as the sequence (O95076 139-225 N203Q) above, with Q65S counted along it
Sequence of ALX3 (Homo sapiens, UniProt O95076 139-225, L168Q) (O95076 139-225 L168Q): as the sequence (O95076 139-225 N203Q) above, with L30Q, Q65N counted along it
Sequence of ALX3 (Homo sapiens, UniProt O95076 139-225, L168V) (O95076 139-225 L168V): as the sequence (O95076 139-225 N203Q) above, with L30V, Q65N counted along it
Sequence of HOXD13 (Homo sapiens, UniProt P35453 263-343, T313A) (P35453 263-343 T313A): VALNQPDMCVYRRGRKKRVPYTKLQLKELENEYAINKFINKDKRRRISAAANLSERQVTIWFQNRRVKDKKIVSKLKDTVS
Sequence of PROP1 (Homo sapiens, UniProt O75360 56-141) (O75360 56-141): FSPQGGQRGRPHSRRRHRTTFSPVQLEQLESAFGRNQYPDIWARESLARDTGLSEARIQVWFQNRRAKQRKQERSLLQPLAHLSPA
Sequence of HOXD13 (Homo sapiens, UniProt P35453 263-343) (P35453 263-343): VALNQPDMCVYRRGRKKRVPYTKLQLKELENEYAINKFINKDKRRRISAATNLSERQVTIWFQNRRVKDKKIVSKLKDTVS
Sequence of ALX1 (Homo sapiens, UniProt Q15699 118-204, L144R) (Q15699 118-204 L144R): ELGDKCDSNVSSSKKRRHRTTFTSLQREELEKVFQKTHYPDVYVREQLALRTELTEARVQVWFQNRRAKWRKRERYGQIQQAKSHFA
Sequence of ALX1 (Homo sapiens, UniProt Q15699 118-204, L144V) (Q15699 118-204 L144V): as the sequence (Q15699 118-204 L144R) above, with R27V counted along it
Sequence of ALX1 (Homo sapiens, UniProt Q15699 118-204) (Q15699 118-204): as the sequence (Q15699 118-204 L144R) above, with R27L counted along it

Take CCTACGCC: the binding signal is 6.43 upbm affinity estimate (log intensity, higher = more binding, comparable within an allelic series) in the experiment with ALX1 [1]; 6.36 upbm affinity estimate (log intensity, higher = more binding, comparable within an allelic series) with ALX1 [2]; 6.5 upbm affinity estimate (log intensity, higher = more binding, comparable within an allelic series) with ALX1 [3].
AGAGGGGG: the binding signal with ALX3 [4] is 7.63 upbm affinity estimate (log intensity, higher = more binding, comparable within an allelic series); with ALX3 [5], 7.93 upbm affinity estimate (log intensity, higher = more binding, comparable within an allelic series); with ALX3 [6], 7.69 upbm affinity estimate (log intensity, higher = more binding, comparable within an allelic series); in the experiment with ALX3 [7], 7.67 upbm affinity estimate (log intensity, higher = more binding, comparable within an allelic series); with ALX3 [8], 7.59 upbm affinity estimate (log intensity, higher = more binding, comparable within an allelic series).
In the case of CGAAATCA, the binding signal in the experiment with ALX3 [4] is 8.09 upbm affinity estimate (log intensity, higher = more binding, comparable within an allelic series); in the experiment with ALX3 [5], 9.04 upbm affinity estimate (log intensity, higher = more binding, comparable within an allelic series); with PROP1 [9], 7.77 upbm affinity estimate (log intensity, higher = more binding, comparable within an allelic series); in the experiment with ALX3 [8], 8.15 upbm affinity estimate (log intensity, higher = more binding, comparable within an allelic series).
With CCCCCCAA, the binding signal is 7.79 upbm affinity estimate (log intensity, higher = more binding, comparable within an allelic series) in the experiment with ALX3 [4]; 7.79 upbm affinity estimate (log intensity, higher = more binding, comparable within an allelic series) with ALX3 [5]; 7.64 upbm affinity estimate (log intensity, higher = more binding, comparable within an allelic series) with ALX3 [6]; 7.7 upbm affinity estimate (log intensity, higher = more binding, comparable within an allelic series) with ALX3 [7]; 7.81 upbm affinity estimate (log intensity, higher = more binding, comparable within an allelic series) with ALX3 [8].
Turning to ATAAATGG, the binding signal was 8.33 upbm affinity estimate (log intensity, higher = more binding, comparable within an allelic series) with ALX3 [4] and 9.85 upbm affinity estimate (log intensity, higher = more binding, comparable within an allelic series) with ALX3 [5].
Take CCACAGGG: the binding signal with ALX3 [4] was 7.75 upbm affinity estimate (log intensity, higher = more binding, comparable within an allelic series); with HOXD13 [10], 9.71 upbm affinity estimate (log intensity, higher = more binding, comparable within an allelic series); with HOXD13 [11], 9.49 upbm affinity estimate (log intensity, higher = more binding, comparable within an allelic series); with ALX3 [5], 7.62 upbm affinity estimate (log intensity, higher = more binding, comparable within an allelic series); with ALX3 [6] it was 7.81 upbm affinity estimate (log intensity, higher = more binding, comparable within an allelic series); in the experiment with HOXD13 [12] it was 9.58 upbm affinity estimate (log intensity, higher = more binding, comparable within an allelic series). In addition, the binding signal in the experiment with ALX3 [7] was 7.81 upbm affinity estimate (log intensity, higher = more binding, comparable within an allelic series); with ALX3 [8] it was 7.73 upbm affinity estimate (log intensity, higher = more binding, comparable within an allelic series).
As for CATATTAC, the binding signal with ALX3 [4] was 8.38 upbm affinity estimate (log intensity, higher = more binding, comparable within an allelic series); with ALX3 [5], 10.5 upbm affinity estimate (log intensity, higher = more binding, comparable within an allelic series); with VAX1 [13], 10.8 upbm affinity estimate (log intensity, higher = more binding, comparable within an allelic series); with VAX1 [14], 10.4 upbm affinity estimate (log intensity, higher = more binding, comparable within an allelic series); with VAX1 [15], 10.5 upbm affinity estimate (log intensity, higher = more binding, comparable within an allelic series).
For AATATTCG, the binding signal in the experiment with ALX3 [4] is 8.28 upbm affinity estimate (log intensity, higher = more binding, comparable within an allelic series); with ALX3 [5], 9.33 upbm affinity estimate (log intensity, higher = more binding, comparable within an allelic series).
As to CACCGCCG, the binding signal is 7.75 upbm affinity estimate (log intensity, higher = more binding, comparable within an allelic series) in the experiment with ALX3 [4]; 7.68 upbm affinity estimate (log intensity, higher = more binding, comparable within an allelic series) with ALX3 [5]; 7.66 upbm affinity estimate (log intensity, higher = more binding, comparable within an allelic series) in the experiment with ALX3 [6]; 7.7 upbm affinity estimate (log intensity, higher = more binding, comparable within an allelic series) with ALX3 [7]; 7.75 upbm affinity estimate (log intensity, higher = more binding, comparable within an allelic series) with ALX3 [8].
ATATAATA: the binding signal was 8.64 upbm affinity estimate (log intensity, higher = more binding, comparable within an allelic series) with ALX3 [4]; 10.8 upbm affinity estimate (log intensity, higher = more binding, comparable within an allelic series) in the experiment with PAX4 [16]; 10.9 upbm affinity estimate (log intensity, higher = more binding, comparable within an allelic series) in the experiment with PAX4 [17]; 8.68 upbm affinity estimate (log intensity, higher = more binding, comparable within an allelic series) in the experiment with ALX3 [8].
Take CCTGGCCC: the binding signal is 7.75 upbm affinity estimate (log intensity, higher = more binding, comparable within an allelic series) with ALX3 [4]; 7.59 upbm affinity estimate (log intensity, higher = more binding, comparable within an allelic series) with ALX3 [5]; 7.65 upbm affinity estimate (log intensity, higher = more binding, comparable within an allelic series) with ALX3 [6]; 7.67 upbm affinity estimate (log intensity, higher = more binding, comparable within an allelic series) with ALX3 [7]; 7.74 upbm affinity estimate (log intensity, higher = more binding, comparable within an allelic series) in the experiment with ALX3 [8].
In the case of ACCCCCGC, the binding signal was 7.74 upbm affinity estimate (log intensity, higher = more binding, comparable within an allelic series) with ALX3 [4]; 7.66 upbm affinity estimate (log intensity, higher = more binding, comparable within an allelic series) in the experiment with ALX3 [5]; 6.56 upbm affinity estimate (log intensity, higher = more binding, comparable within an allelic series) in the experiment with PROP1 [9]; 6.52 upbm affinity estimate (log intensity, higher = more binding, comparable within an allelic series) with PROP1 [18]; 7.66 upbm affinity estimate (log intensity, higher = more binding, comparable within an allelic series) with ALX3 [6]; 7.68 upbm affinity estimate (log intensity, higher = more binding, comparable within an allelic series) with ALX3 [7]. The binding signal is 6.34 upbm affinity estimate (log intensity, higher = more binding, comparable within an allelic series) in the experiment with PROP1 [19] and 7.73 upbm affinity estimate (log intensity, higher = more binding, comparable within an allelic series) in the experiment with ALX3 [8].
With AGCCGGCG, the binding signal in the experiment with ALX3 [4] is 7.78 upbm affinity estimate (log intensity, higher = more binding, comparable within an allelic series); with ALX3 [5] it was 7.6 upbm affinity estimate (log intensity, higher = more binding, comparable within an allelic series); in the experiment with VAX1 [13], 6.78 upbm affinity estimate (log intensity, higher = more binding, comparable within an allelic series); with ALX3 [6], 7.66 upbm affinity estimate (log intensity, higher = more binding, comparable within an allelic series); with ALX3 [7] it was 7.63 upbm affinity estimate (log intensity, higher = more binding, comparable within an allelic series); with VAX1 [14] it was 6.99 upbm affinity estimate (log intensity, higher = more binding, comparable within an allelic series). The binding signal was 7.77 upbm affinity estimate (log intensity, higher = more binding, comparable within an allelic series) in the experiment with ALX3 [8] and 6.79 upbm affinity estimate (log intensity, higher = more binding, comparable within an allelic series) with VAX1 [15].
Take CAGTTACG: the binding signal was 8 upbm affinity estimate (log intensity, higher = more binding, comparable within an allelic series) with ALX3 [4]; 8.89 upbm affinity estimate (log intensity, higher = more binding, comparable within an allelic series) with ALX3 [5]; 8.09 upbm affinity estimate (log intensity, higher = more binding, comparable within an allelic series) with ALX3 [6]; 8.1 upbm affinity estimate (log intensity, higher = more binding, comparable within an allelic series) in the experiment with ALX3 [7]; 8.08 upbm affinity estimate (log intensity, higher = more binding, comparable within an allelic series) with ALX3 [8].
Take GACATAAC: the binding signal in the experiment with ALX3 [4] was 8.29 upbm affinity estimate (log intensity, higher = more binding, comparable within an allelic series); in the experiment with ALX3 [5] it was 9.44 upbm affinity estimate (log intensity, higher = more binding, comparable within an allelic series).
Turning to CCGCGGAC, the binding signal was 7.74 upbm affinity estimate (log intensity, higher = more binding, comparable within an allelic series) with ALX3 [4]; 7.45 upbm affinity estimate (log intensity, higher = more binding, comparable within an allelic series) with ALX3 [5]; 7.7 upbm affinity estimate (log intensity, higher = more binding, comparable within an allelic series) in the experiment with ALX3 [6]; 7.67 upbm affinity estimate (log intensity, higher = more binding, comparable within an allelic series) with ALX3 [7]; 7.75 upbm affinity estimate (log intensity, higher = more binding, comparable within an allelic series) in the experiment with ALX3 [8].
For the sequence TTATTAAA, the binding signal is 8.64 upbm affinity estimate (log intensity, higher = more binding, comparable within an allelic series) with ALX3 [4]; 10.8 upbm affinity estimate (log intensity, higher = more binding, comparable within an allelic series) with HOXD13 [10]; 11.9 upbm affinity estimate (log intensity, higher = more binding, comparable within an allelic series) with HOXD13 [11]; 11.7 upbm affinity estimate (log intensity, higher = more binding, comparable within an allelic series) with HOXD13 [12]; 8.68 upbm affinity estimate (log intensity, higher = more binding, comparable within an allelic series) with ALX3 [8].
In the case of ATATTATA, the binding signal with ALX3 [4] is 8.63 upbm affinity estimate (log intensity, higher = more binding, comparable within an allelic series); in the experiment with PAX4 [16] it was 10.7 upbm affinity estimate (log intensity, higher = more binding, comparable within an allelic series); with PAX4 [17], 10.9 upbm affinity estimate (log intensity, higher = more binding, comparable within an allelic series); with ALX3 [8] it was 8.69 upbm affinity estimate (log intensity, higher = more binding, comparable within an allelic series).
CCTAACAG: the binding signal is 8.02 upbm affinity estimate (log intensity, higher = more binding, comparable within an allelic series) with ALX3 [4]; 8.92 upbm affinity estimate (log intensity, higher = more binding, comparable within an allelic series) with ALX3 [5]; 8.23 upbm affinity estimate (log intensity, higher = more binding, comparable within an allelic series) in the experiment with ALX3 [6]; 8.19 upbm affinity estimate (log intensity, higher = more binding, comparable within an allelic series) with ALX3 [7]; 8.09 upbm affinity estimate (log intensity, higher = more binding, comparable within an allelic series) in the experiment with ALX3 [8].
As to GCACCCCC, the binding signal with ALX3 [4] is 7.73 upbm affinity estimate (log intensity, higher = more binding, comparable within an allelic series); with NKX2-6 [20] it was 9.22 upbm affinity estimate (log intensity, higher = more binding, comparable within an allelic series); with ALX3 [5], 7.8 upbm affinity estimate (log intensity, higher = more binding, comparable within an allelic series); in the experiment with ALX3 [6] it was 7.58 upbm affinity estimate (log intensity, higher = more binding, comparable within an allelic series); in the experiment with NKX2-6 [21] it was 9.15 upbm affinity estimate (log intensity, higher = more binding, comparable within an allelic series); with ALX3 [7], 7.59 upbm affinity estimate (log intensity, higher = more binding, comparable within an allelic series). The binding signal with ALX3 [8] is 7.76 upbm affinity estimate (log intensity, higher = more binding, comparable within an allelic series).
